Screening data deposited in PubChem BioAssay by National Center for Advancing Translational Sciences (NCATS).
Cruzain inh noDet = qHTS Assay for Promiscuous and Specific Inhibitors of Cruzain (without detergent); Cruzipain (Trypanosoma cruzi), P25779; purified cruzain, Z-FR-AMC fluorescence, no detergent; Potency, µM, most hits filed as inhibitors; 2.3% of 200,000 active; also: nearly all actives have a fitted effect of over 40% in size
Target sequence (P25779 123-467 limits assumed): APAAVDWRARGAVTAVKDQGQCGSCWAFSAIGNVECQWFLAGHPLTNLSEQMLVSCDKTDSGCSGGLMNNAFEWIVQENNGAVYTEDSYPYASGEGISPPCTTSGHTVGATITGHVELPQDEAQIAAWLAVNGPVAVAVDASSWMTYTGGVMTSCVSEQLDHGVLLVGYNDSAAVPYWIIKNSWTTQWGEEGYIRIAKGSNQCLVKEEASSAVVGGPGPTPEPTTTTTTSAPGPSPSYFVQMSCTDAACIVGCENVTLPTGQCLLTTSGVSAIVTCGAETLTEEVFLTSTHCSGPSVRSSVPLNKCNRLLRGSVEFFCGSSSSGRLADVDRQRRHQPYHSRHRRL
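Purified cruzain at 1.5 nM, pre-incubated 15 min with compound at room temperature in 100 mM sodium acetate pH 5.5, 5 mM DTT, 0.00005% Triton X-100. Reaction started with 2 uM Z-FR-AMC; AMC fluorescence increase over 60 s gives rate.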
Cruzain inh Det = qHTS Assay for Promiscuous and Specific Inhibitors of Cruzain (with detergent). 0.43% of 200,000 active. Potency, µM, usual class: inhibitors. AID 1478, 2009. Cruzipain (Trypanosoma cruzi), P25779. purified cruzain, Z-FR-AMC fluorescence, 0.01% Triton; also: nearly all actives have a fitted effect of over 40% in size
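Enzyme 1.5 nM, Z-FR-AMC 2 uM, NaOAc 100 mM pH 5.5, DTT 5 mM, Triton X-100 0.01%; 15 min RT compound preincubation; kinetic ex360/em450, 60 s delta.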
Large screens that a line does not name were inactive. An excerpt weighted towards active compounds, which were near 2.6% of everything screened. Calls follow the shape of the dose curve; as a rule, active = well fitted curve in the direction sought with a large enough effect; inconclusive = small, poorly fitted or top-dose-only effect, or another doubt; inactive = no such curve, though single readings can be large; an effect the other way counts as inactive or inconclusive.

Cc1ccc(OCC(=O)Nc2ccc(-c3nc4ccc(C)cc4o3)cc2)cc1	Cruzain inh noDet 25.1µM
COc1ccc(-c2cnnc(N/N=C/C(C)=C/c3ccccc3)n2)cc1	Cruzain inh noDet 10µM
Cc1cc(C)nc(Nc2ccc(N3CCOCC3)cc2)n1	Cruzain inh noDet inconclusive
O=C(Oc1oc(-c2ccco2)nc1C=Nc1ccccc1)c1ccoc1	Cruzain inh noDet inconclusive, Cruzain inh Det 22µM
Cc1ccc(CNC(=O)c2sc3nc(-c4ccc(F)cc4)ccc3c2N)cc1	none
COc1ccc2cc3cc(C(=O)N4CCN(c5cccc(C(F)(F)F)c5)CC4)sc3nc2c1	none
Cc1nn(CCCC(=O)NCc2ccccc2)c(=O)c2cc3sccc3n12	none
COc1cc(NC(C)CCCN)c2ncccc2c1 (configuration not stated)	none
CC1=NN(c2ccc(Br)cc2)C(=O)/C1=C/c1cccs1	none
COc1cc(/C=N/Nc2ccc3ccccc3c2)ccc1OC(=O)c1ccco1	Cruzain inh noDet 25.1µM
Cc1cccc(N2CCN(C(=O)C3CCN(C(=O)c4cc5sccc5n4C)CC3)CC2)c1C	Cruzain inh noDet inconclusive
COc1ccccc1N1CCN(C(CNC(=O)C(=O)NCc2ccc(F)cc2)c2cccnc2)CC1 (configuration not stated)	Cruzain inh noDet inconclusive
O=C(Nc1nnc(S(=O)(=O)N2CCCc3ccccc32)s1)c1ccc(Cl)cc1	none
COc1cc(Cl)c(C)cc1NC(=O)C1CCN(c2nc3ccccc3n3cccc23)CC1	Cruzain inh noDet inconclusive
COc1ccc(-c2cnnc(N/N=C/c3ccc(OC)c(OC)c3)n2)cc1	none
C/C(=N/NC(=O)c1ccc(C)s1)c1cccc(NC(=O)COc2ccc(Cl)cc2Cl)c1	Cruzain inh noDet 13µM
CN(C)c1ccc(C(=O)NCc2ccc3c(c2)CCN3C(=O)c2ccc(Cl)cc2)cc1	none
NC1=C(c2ccc(F)cc2)C(=O)CS1	Cruzain inh noDet 15.8µM, Cruzain inh Det inconclusive
CC(C)C1=CC2=CC[C@@H]3[C@@](C)(C(=O)O)CCC[C@]3(C)C2CC1 (some centres not stated)	none
COc1ccc(C(=O)CSc2nnc(-c3cc(C)on3)o2)cc1	none
O=C(NCc1nc2ccccc2[nH]1)c1ccco1	none
CCCN(CC1CC1)C(=O)CSc1nnc(-c2cc(-c3cccs3)nc3ccccc23)o1	Cruzain inh noDet 16µM
Clc1cccc(N/N=C/c2ccc(N3CCOCC3)s2)c1	Cruzain inh noDet 31.6µM
CC(C)CN(CCNC(=O)CCN1N=C(c2ccccc2)CCC1=O)CC(C)C	none
COc1cccc(-c2cc(C(=O)Nc3cc(C)on3)no2)c1	none
CC1CCC/C(=C(\C#N)c2nc(-c3cc4ccccc4oc3=O)cs2)C1 (configuration not stated)	none
Cc1ccc(C)c(NC(=O)/C(C#N)=C/c2ccc(C(C)C)cc2)c1	none
CCCN(CCC)c1nc(N)nc(-c2cc(Cl)ccc2OC)n1	Cruzain inh noDet inconclusive
CCc1nc(-c2cc(S(=O)(=O)N3CCN(c4ccccc4)CC3)ccc2OC)no1	none
Cc1cc(NC(=O)COC(=O)c2n[nH]c3ccccc23)no1	none
Cc1cccc(C(=O)Nc2nnc(S(=O)(=O)N3CCCc4ccccc43)s2)c1	none
CCOc1ccc(-c2ccc(NS(=O)(=O)c3cc(C)c(C)cc3C)cc2)nn1	none
O=C(N/N=C/c1ccc(OC(=O)c2cccs2)cc1)c1cccc(F)c1	Cruzain inh noDet 20µM
CNc1ncc(C(=O)c2ccc(Cl)c(Cl)c2)s1	none
Cc1ccc(NC(=O)CS(=O)(=O)c2nc(-c3ccc(C)cc3)cn2-c2ccc(C)cc2)cc1	Cruzain inh noDet 13µM
O=c1c2ccccc2c(C=Nc2ccc(S(=O)(=O)N3CCCCC3)cc2)c(O)n1-c1ccc(Cl)cn1	Cruzain inh noDet 7.9µM
O=C1C=C(Nc2nc(C(=O)O)cc(=O)[nH]2)c2ccccc2C1=O	none
Nc1ccc(-c2nc3ccc(C(=O)O)cc3s2)cc1	Cruzain inh noDet inconclusive, Cruzain inh Det 25µM
Cc1nn(C)c2c1c(C(F)(F)F)cc(=O)n2Cc1cccc(Br)c1	none
COc1ccccc1CNC(=O)c1c(O)c2cc(OC)c(OC)cc2[nH]c1=O	Cruzain inh noDet 3.2µM
Cc1nn(-c2ccccc2)c2sc(C(=O)OCn3nnc4ccccc4c3=O)cc12	Cruzain inh noDet 25µM
CC(C)(C)C1CCC2(CC1)Nc1cccc3cccc(c13)N2	Cruzain inh noDet 25µM
O=C(COc1ccccc1)Nc1ccc2c(c1)Cc1cc(NC(=O)COc3ccccc3)ccc1-2	Cruzain inh noDet 2.5µM
COc1cccc(N2CCN(C3=NS(=O)(=O)C(c4ccc(C)cc4)=C3C)CC2)c1	none
COc1ccc(C(C)=O)cc1CSc1nc2ccccc2c(=O)n1-c1ccccc1C	Cruzain inh noDet inconclusive
COc1cc2ccccc2cc1C(=O)Nc1cccc(-c2nc3cc(C)c(C)cc3o2)c1	none
CCn1c2ccccc2c2cc(/C=N/NC(=O)c3ccc(O)cc3)ccc21	Cruzain inh noDet 25.1µM, Cruzain inh Det inconclusive
